DT40 TDP1 no CPT: qHTS for Inhibitors of human tyrosyl-DNA phosphodiesterase 1 (TDP1): qHTS in cells in absence of CPT; AID 686978, 2013; 420,000 tested, 15% active; DT40 Tdp1-/- hTDP1 cells, no CPT, ATP luminescence, 48 h; Potency, µM (series often up to 46.2 µM), without a hit: at the highest dose activity change, negative = growth inhibition, hits mostly inhibitors; note: potency is the fitted concentration of half-maximal effect; nearly all actives have a fitted effect of over 55% in size
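Growth of hTDP1-complemented DT40 Tdp1-knockout cells is measured by ATP luminescence after at least 48 hr compound exposure at 37 °C, with DMSO substituting for the 20 nM CPT used in the parallel screen.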
HT1080-NT tox: kills 2HG-producing HT-1080-NT fibrosarcoma cells; HT-1080-NT fibrosarcoma viability, CellTiter-Glo ATP luminescence, 48 h; Potency, µM (doses to about 46.1 µM), inactives show at the top dose activity, negative = less viability, hits mostly cytotoxic; 360,000 tested, 1.6% active;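 note: NT is the 2HG producing partner of a matched IDH1 knockdown line; potency is the fitted concentration of half-maximal effect; 0% = DMSO-treated cells and -100% = media-only wells without cells; nearly all actives have a fitted effect of over 55% in size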
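HT-1080-NT fibrosarcoma cells (2HG-overproducing), 750 cells/well in RPMI with 5% FBS, dosed after 2 h and incubated 48 h at 37C. CellTiter-Glo luminescence normalized to DMSO and no-cell wells; concentration-response curves fitted and classed.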
IL1B secr inh: inflammasome signaling inhibition, IL-1 beta readout | THP-1 LPS/ATP IL-1B secretion, AlphaLISA, 16 h; hits give low values | activity change, % at 57.5 µM | 360,000 tested, 4.7% active | AID 743279; in the data active = activity change below about -50%; inconclusive = mostly about -30% to -49%
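Secreted IL-1B measured by AlphaLISA bead assay after 16 h compound exposure of THP-1 cells; compounds (final up to 57.5 uM) added 1 h before LPS (250 ng/mL) and ATP (1.25 mM) stimulation; lower signal means less secretion.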
TDP1 cell CPT: DT40-hTDP1 cell growth loss with CPT. AID 686979. Potency, µM (highest dose often 46.2 µM), without a hit: top-dose activity change, negative = growth inhibition, actives largely listed as inhibitors. 420,000 tested, 12% active. chicken DT40 Tdp1-/-;hTDP1 cells + 20 nM CPT, ATP luminescence, 48 h; note: potency is the fitted concentration of half-maximal effect; nearly all actives have a fitted effect of over 55% in size
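Chicken DT40 Tdp1-/- cells stably complemented with human TDP1 were seeded at 400 cells/well in medium containing 20 nM camptothecin, exposed to pin-transferred compounds, and grown at 37 °C for at least 48 hr. Viability was read as ATP luminescence.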
ALOX12 inh: inhibitors of human 12S-lipoxygenase ALOX12; P18054; purified 12hLO, xylenol orange hydroperoxide absorbance; Potency, µM (titrated, usually from 108 µM), without a hit: at the highest dose activity change, negative = inhibition, usual class: inhibitors; 580,000 tested, 1.1% active; note: potency is the fitted concentration of half-maximal effect
Target sequence (P18054 whole entry, looked up): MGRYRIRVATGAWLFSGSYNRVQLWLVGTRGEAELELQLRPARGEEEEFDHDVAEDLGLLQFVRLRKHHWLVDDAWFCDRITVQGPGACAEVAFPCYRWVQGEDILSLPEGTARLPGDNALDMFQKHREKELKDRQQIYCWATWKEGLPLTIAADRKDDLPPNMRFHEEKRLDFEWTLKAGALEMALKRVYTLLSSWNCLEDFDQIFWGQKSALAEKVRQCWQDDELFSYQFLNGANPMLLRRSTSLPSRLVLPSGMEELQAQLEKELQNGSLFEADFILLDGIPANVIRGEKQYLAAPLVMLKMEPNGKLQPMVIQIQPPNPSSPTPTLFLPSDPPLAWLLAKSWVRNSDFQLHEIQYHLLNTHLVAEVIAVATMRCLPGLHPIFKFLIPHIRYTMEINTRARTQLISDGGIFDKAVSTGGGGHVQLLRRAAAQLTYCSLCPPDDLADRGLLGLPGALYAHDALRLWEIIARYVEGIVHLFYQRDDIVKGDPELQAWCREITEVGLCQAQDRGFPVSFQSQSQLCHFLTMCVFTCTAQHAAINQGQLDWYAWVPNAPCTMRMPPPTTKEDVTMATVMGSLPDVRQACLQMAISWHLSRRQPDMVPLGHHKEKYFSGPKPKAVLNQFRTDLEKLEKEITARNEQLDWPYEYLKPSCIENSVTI
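Purified human 12hLO at 150 nM in 25 mM Hepes, 0.01% Triton X-100, pH 7.0, preincubated 15 min at room temperature with compound. Reaction started with 40 uM arachidonic acid, 30 min at room temperature. Hydroperoxide measured by Fe-xylenol orange, 573/405 nm absorbance ratio.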
HT1080 IDH1KD tx: HT-1080 IDH1 knockdown cell toxicity (counter line). HT-1080 IDH1 knockdown viability, ATP luminescence, 48 h. Potency, µM (highest dose often 46.1 µM), for inactives: top-dose activity, negative = toxicity, hits mostly cytotoxic. 360,000 tested, 2% active;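 note: potency is the fitted concentration of half-maximal effect; 0% = DMSO wells and -100% = cell-free medium wells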
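Assay cells: HT-1080 with IDH1 knockdown, 750 per well, RPMI/5% FBS. Exposure: 48 h at 37 °C following 2 h pre-incubation. Read: CellTiter-Glo luminescence; fitted concentration-response, curve class assigned.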
* = called active by the depositor; ? = inconclusive; . = no result shown; ! = not confirmed by another sample; [ ] = another dose, or the depositor's remark. The full list was thinned out, with hits kept by preference. Unless noted, calls come from the whole dose curve; as a rule, active = well fitted curve in the direction sought with a large enough effect; inconclusive = small, poorly fitted or top-dose-only effect, or another doubt; inactive = no such curve, though single readings can be large; an effect the other way counts as inactive or inconclusive. Unless noted, % is set by controls: 0 for no effect and ±100 for the full control effect.

SMILES	DT40 TDP1 no CPT	HT1080-NT tox	IL1B secr inh	TDP1 cell CPT	ALOX12 inh	HT1080 IDH1KD tx
CCCC(=O)N(C1CC(C)C(C#N)(C#N)C1(C#N)C#N)N(C)C (configuration not stated)	2.3µM*	?	-101*	1.3µM*	0%	?
Cc1cc2c(c(=O)n1CCc1ccccc1)C(c1cccc(Cl)c1)C(C#N)=C(N)O2 (configuration not stated)	.	.	.	.	-17%	.
CCN1CCCC(OC(=O)c2cc(-c3ccc(C)cc3)nc3ccccc23)C1 (configuration not stated)	16µM*	-28%	-147*	?	?	?
c1ccc(CN2CCC(Oc3nccnc3N3CCc4ccccc43)C2)nc1 (configuration not stated)	.	.	.	.	45%	.
CC1=C(C(=O)N(C(C)C)C(C)C)CC(CC(=O)NCCN2CCOCC2)C(=O)N1Cc1ccc(F)cc1 (configuration not stated)	12%	19%	-2	0%	1%	18%
Cc1cc(C)c2nc3sc(C(=O)N4CCOCC4)c(N)c3cc2c1	0.21µM*	0.21µM*	61	0.58µM*	1%	0.052µM*
CCOC(=O)C1=C(C)NC(C)=C(C(=O)OCC)C1C(=O)OCC(=O)NCCc1ccccc1	26µM*	-2%	-55*	?	8%	1%
CCOc1ccc(-c2c(C)nn3c(C)c(C(=O)Nc4cc(C)cc(C)c4)cnc23)cc1OCC	?	.	.	?	-13%	.
Nc1ncnc2c1ncn2C1OC(CO)C(O)C1O (configuration not stated)	0.92µM*!	19%	-15	1.3µM*!	-2%	21%
Cc1cnc2c(S(=O)(=O)NCCCOC(C)C)cccc2c1	.	.	.	.	0%	.
CN(C)CCCNC(=O)/C(=C\c1ccc(-c2ccc(Br)cc2)o1)NC(=O)c1ccccc1	12µM*	?	?	3.7µM*	-32%	23µM*
CCOc1ccc(CC(=O)N2CCCN(c3cc(-c4ccc(F)cc4)[nH]n3)CC2)cc1OCC	.	.	.	.	62%	.
Cc1cc(=O)[nH]c(SCC(=O)Nc2ccccc2C)n1	18%	13%	32	-14%	0%	17%
O=C(CSc1ccc2nnc(-c3ccc(Cl)cc3)n2n1)N1CCCc2ccccc21	23µM*	14%	0	-66%	-14%	15%
CC(C)CNC(=O)N1CCC(CCOc2ccc(F)cc2)C1 (configuration not stated)	.	.	.	.	8%	.
CC1(C)CC(=O)C2=C(C1)N(c1ccccc1)C(N)=C(C#N)C2c1cccnc1 (configuration not stated)	-17%	5%	17	-12%	?	14%
CCN1C(=O)c2cccc3c(S(=O)(=O)NCc4ccccc4)ccc1c23	?	-6%[9.24 µM]	-26	?	11%	-4%
COc1cccc(C2CC(c3ccccc3)=NN2S(=O)(=O)c2ccc(C)cc2)c1OC (configuration not stated)	?	16%	-8	?	-9%	-3%
Cc1nn(-c2ccccc2)c(N2CCCC2)c1/C=N/NC(=S)Nc1cc(C(F)(F)F)ccc1Cl	?	6%	6	?	?	1%
O=C(C[C@H]1C/C=C\C[C@H](NC(=O)OCC2c3ccccc3-c3ccccc32)C(=O)OC[C@@H]2CCCN2C1=O)N[C@H](CO)Cc1ccccc1	9.2µM*	8%	22	10µM*	.	4%
COc1ccc(S(=O)(=O)Cc2ccc(C(=O)NCCc3cc(OC)ccc3OC)o2)cc1	?	?	-11	?	11%	5%
COc1cccc(CNC(=O)c2ccccc2NC(=O)C2=C(C)OCCS2)c1OC	12µM*	-8%	-20	18µM*	14%	-10%
O=C1c2cccc3c([N+](=O)[O-])ccc(c23)C(=O)N1c1nccs1	3.3µM*	8.9µM*	-107*	3.3µM*	-19%	2.2µM*
COC(=O)[C@]12CCCCC=C1N(Cc1ccc3c(c1)OCO3)C(=O)[C@H](CC(=O)N1CCN(C(=O)c3ccco3)CC1)C2	?	22%	-56*	?	-6%	14%
CCc1noc(-c2ccn3c(CNC(=O)COc4cccc(C)c4)nnc3c2)n1	.	.	.	.	30%	.
SMILES	DT40 TDP1 no CPT	HT1080-NT tox	IL1B secr inh	TDP1 cell CPT	ALOX12 inh	HT1080 IDH1KD tx
CCN(CC(=O)Nc1c(F)cccc1F)C(=O)c1cc(-c2cccs2)nn1-c1ccccc1	18µM*	8%	-13	?	6%	1%
CCCc1nc2ccccc2c(C(=O)OCC(=O)N2CCc3ccccc32)c1CC	12µM*	1%	13	18µM*	-18%	-16%
CN(C)c1ccc(C=NNC(=S)Nc2ccc(F)cc2)cc1	4.6µM*	-5%	?	3.7µM*	?	-28%
Cc1cccc(CNc2cc(-c3cccc(NS(C)(=O)=O)c3)ncn2)c1	?	.	.	?	35µM*	.
COc1ccccc1CNC(=O)c1cn(C)c2ccc(S(=O)(=O)N3CCCC3)cc2c1=O	?	-2%	14	?	-23%	4%
OC(CN1CCN(C(c2ccccc2)c2ccccc2)CC1)c1ccc(Br)cc1 (configuration not stated)	?	1%	-1	18µM*	?	0%
CC(O)CCNS(=O)(=O)c1ccc2c(c1)CN(C(=O)c1ccon1)CC2 (configuration not stated)	.	.	.	.	0%	.
CC1CCN(CC(=O)Nc2ccc(S(=O)(=O)N3CCCC(C)C3)cc2)CC1 (configuration not stated)	-12%	-8%	-51*	?	?	-8%
CC(C)(O)Cc1ccccc1	.	.	.	.	-2%[176 µM]	.
COc1cccc(/C=N/NC(=O)c2oc3nc(-c4ccccc4)cc(-c4ccco4)c3c2N)c1	13µM*	9%	-58*	-28%	-4%	3%

Screens: PubChem, National Center for Advancing Translational Sciences (NCATS)
